# VP16 counter – inhibits Gal4-VP16 luciferase reporter, ROR gamma counter-screen; Drosophila S2 Gal4-VP16 UAS-luciferase, luminescence, 20 h; 310,000 compounds, 3.5% hits; Potency, µM (top dose mostly 53.6 µM), actives largely listed as inhibitors; AID 2546;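 further: Gal4-VP16 expression switched on by copper sulfate through the metallothionein promoter; nearly all actives have a fitted effect of over 50% in size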
# TRPV1 ag – activates the human vanilloid receptor TRPV1; Q8NER1; TRPV1-expressing cells, Fluo-8 calcium influx, agonist mode; activation, % at 8.33 µM; 320,000 compounds, 0.19% hits; in the data active means activation above about 80%; inconclusive means between about 30% and that limit
#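 Cells expressing TRPV1 were dye-loaded with Fluo-8 and read kinetically: 10 s baseline, 3 min after compound (agonist portion), then 2 min after EC20 capsaicin (allosteric enhancer portion). Calcium-bound dye fluorescence at 480/520 nm.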
# uPA generation – inhibitors of cell surface uPA generation; cell surface uPA generation assay, qHTS; Potency, µM (titrated, usually from 38.3 µM), hits mostly inhibitors; 330,000 compounds, 0.31% hits; AID 540303; active means well fitted inhibition curve with a large enough effect; inconclusive means small, poorly fitted or top-dose-only effect; inactive means no such curve, though single readings can be large or run the other way; tested in mouse RAW 264.7 cells; further: nearly all actives have a fitted effect of over 55% in size
# RORgamma inh – blocks mouse ROR gamma transcriptional activity; Drosophila S2 Gal4-RORgamma UAS-luciferase reporter, 20 h; Potency, µM (doses to about 53.6 µM), actives largely listed as inhibitors; 310,000 compounds, 5.4% hits; further: nearly all actives have a fitted effect of over 60% in size
# Target sequence (P51450 whole entry, looked up, the tested form may be a part): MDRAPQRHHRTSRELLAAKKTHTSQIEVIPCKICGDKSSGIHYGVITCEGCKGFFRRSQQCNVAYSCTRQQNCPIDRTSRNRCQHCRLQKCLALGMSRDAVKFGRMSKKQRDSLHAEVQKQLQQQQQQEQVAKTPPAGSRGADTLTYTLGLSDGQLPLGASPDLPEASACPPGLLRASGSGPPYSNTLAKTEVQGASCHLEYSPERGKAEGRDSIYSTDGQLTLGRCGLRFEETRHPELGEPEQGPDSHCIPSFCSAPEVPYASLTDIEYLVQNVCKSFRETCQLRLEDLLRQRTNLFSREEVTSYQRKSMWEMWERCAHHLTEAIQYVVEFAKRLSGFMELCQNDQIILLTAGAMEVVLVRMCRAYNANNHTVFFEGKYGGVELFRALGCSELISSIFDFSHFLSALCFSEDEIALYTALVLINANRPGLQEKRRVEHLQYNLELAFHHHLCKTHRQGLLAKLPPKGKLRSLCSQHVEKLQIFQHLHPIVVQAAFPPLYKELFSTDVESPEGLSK
#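 Stable Schneider cell line, Gal4 DNA-binding domain fused to ROR gamma, UAS-luciferase. Cmpd 1 hr RT → CuSO4 700 uM final → 20 hr RT → luciferase reagent 10 min → luminescence.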
# TRPV1 PAM – human TRPV1 potentiation; TRPV1-expressing cells, Fluo-8 calcium influx, capsaicin EC20 potentiation; 320,000 compounds, 0.02% hits; potentiation, % at 8.33 µM; AID 540277; Q8NER1; in the data active means potentiation above about 80%; inconclusive means between about 30% and that limit
#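 TRPV1-expressing cells were cultured overnight at 35.5C and loaded with Fluo-8 calcium dye for 40 to 90 min at room temperature. After a 10 s baseline, compound was added and calcium influx was read kinetically for 3 min (ex 480/em 520 nm).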
# A number is an active result; 0 = inactive; ? = inconclusive; - = not tested or not shown; [ ] = remark or other dose. This is a sample that favours compounds with a hit; in the whole collection about 5.8% have one here. Unless noted, the call rests on the fitted dose curve; in most records, active means well fitted curve in the direction sought with a large enough effect; inconclusive means small, poorly fitted or top-dose-only effect, or another doubt; inactive means no such curve, though single readings can be large; an effect the other way counts as inactive or inconclusive.
SMILES,VP16 counter,TRPV1 ag,uPA generation,RORgamma inh,TRPV1 PAM
Fc1ccc(/C=N/n2c(C3CCCCC3)n[nH]c2=S)cc1,7.9µM,0,0,3.5µM,0
Nc1ccc(Cl)cc1[N+](=O)[O-],0,-,-,0,-
O=c1c2c(nc3c(-c4ccccc4)c[nH]n13)CCCC2,?,0,0,10µM,0
C[C@@H]1C(=O)O[C@H]2[C@H](O)[C@@]34[C@H]5CC(C(C)(C)C)[C@]36[C@H](OC(=O)[C@H]6O)O[C@]4(C(=O)O5)[C@@]12O (stereo partly specified),0,-,-,0,-
COc1ccc2c(c1)c(C(=O)N/N=C/c1cccc(Br)c1)c(C)n2C,0,0,0,0,0
OCCOC[C@H]1O[C@H](OCCO)[C@H](OCCO)[C@@H](OCCO)[C@@H]1OCCO (tested in a mixture with another compound),0,-,-,0,-
CC1(C)Cc2c(sc3ncnc(N)c23)CO1,0,0,0,0,?
CC[C@H](C)[C@@H](NC(=O)O[C@@H]1C(=O)c2ccc(OC)cc2O[C@H]1c1cccc(C(F)(F)F)c1)C(=O)OC,0,-,-,0,-
Cc1ccc(S(=O)(=O)Nc2ccccc2-c2ccccc2NS(=O)(=O)c2ccc(C)cc2)cc1,0,0,0,0,0
Cc1cccc(NC(=S)N(CCN2CCOCC2)Cc2cc3cc4c(cc3[nH]c2=O)OCCO4)c1,0,?,?,0,0
Cn1c(N)nc2nc[nH]c2c1=S,-,-,0,-,-
Cc1ccccc1C(=O)Nc1ccccc1N1CCCCC1,0,?,0,?,0
CNC(=S)N1CCN(c2nc(-c3cccc(OC)c3)cs2)CC1,0,?,0,0,0
O=C(Nc1cc(S(=O)(=O)N2CCOCC2)ccc1Cl)c1ccncc1,-,-,0,-,-
CCOC(=O)N1CCN(Cc2cc(Cl)c3cccnc3c2O)CC1,0.0891µM,0,0,0.126µM,0
O=c1c2c(-c3cccs3)csc2[nH]c(=S)n1-c1ccccc1,3.55µM,0,0,2.24µM,0
Cc1ccc(/C=N/n2c(COc3ccccc3)n[nH]c2=S)cc1,?,0,0,3.2µM,0
CC(C)CC(=O)NNC(=S)Nc1ccc(S(N)(=O)=O)cc1,0[10 µM],0,0,18µM,0
COc1ccccc1CN1CCCC(CN(CCN(C)C)C(=O)c2ccc(C)cc2)C1 (stereo unspecified),0,0,0,0,0
COC(=O)c1c(C)[nH]c(C(=O)/C=C/c2cccc(Cl)c2)c1C,?,0,0,8.9µM,0
O=C(NNC1=C(C(=O)C(F)(F)F)CCC1)c1ccccc1O,?,?,0,11.2µM,0
CC(=O)C1=C(C)NC(SCC(=O)c2ccc(C)cc2)=C(C#N)C1c1ccco1 (stereo unspecified),2.8µM,0,-,?,0
CC(C)(C)C(=O)N1CCN(c2nc3ccccc3o2)CC1,0,0,0,0,0
Cc1ccc(C(=O)NC(=S)N2CCN(c3ccccc3F)CC2)cc1,2.8µM,0,0,0.89µM,0
C#CCOc1c(Cl)cc(/C=C2/C(=O)ON=C2C)cc1OC,0,0,0,0,0
SMILES,VP16 counter,TRPV1 ag,uPA generation,RORgamma inh,TRPV1 PAM
O=C(Nc1cccc2cccnc12)C(Cl)(Cl)Cl,-,0,-,-,0
COc1cccc(/C=N\NC(=O)c2ccc(C)nc2)c1,0,0,0,?,0
CC(C)CC1=NN(C(=O)c2cccnc2)C(O)(C(F)(F)F)C1 (stereo unspecified),13µM,0,0,11µM,0
Cc1cccc(NC(=S)NNC(=O)c2nn(C)cc2Cl)c1,0,0,0,?,0
COC(=O)/C=C1\S/C(=N/NC(=O)c2ccccc2)NC1=O,11µM,0,0,11µM,0
C=C(C(=O)c1ccccc1)C(C)C(=C)C(=O)c1ccccc1,11.2µM,0,0,12.6µM,0
C(=N\n1c2ccccc2c2ccccc21)/c1ccccc1,0,0,0,0,0
Cc1ccc(-n2c(C)cc(C(=O)COC(=O)C3=NNC(=O)CC3)c2C)cc1,0,?,0,0,0
COC(=O)C1=NOC2(C=C(Br)C(OC)=C(Br)C2=O)C1 (stereo unspecified),2.51µM,-,-,1.78µM,-
CC(C)(C)c1ccccc1NC(=S)NC1CCCCC1,6.31µM,?,0,1.78µM,0
COc1ccc(/C=C2/SC(=S)N(CCCC(=O)Nc3ccc(O)cc3)C2=O)cc1,1.4µM,0,0,0.28µM,0
O=C(N/N=C/C=C/c1ccc2c(c1)OCO2)c1ccc([N+](=O)[O-])cc1,10µM,0,0,2µM,0
Cc1ccc(C)c(NC(=O)CCC(=O)NNC(=O)COc2cc(C)ccc2C)c1,0,0,0,0,0
CC(C)(C)c1ccc(-c2noc(C(=O)NN)n2)cc1,0,0,0,10µM,0
CCN(C(=O)COC(=O)CCC(=O)c1ccc(Cl)cc1)c1c(N)n(Cc2ccccc2)c(=O)[nH]c1=O,-,-,0,-,-
c1ccc(-n2ncc3c(N4CCCCC4)ncnc32)cc1,5.6µM,-,1.6µM,5µM,-
Nc1ccc(C(=O)N2N=C(c3ccccc3)CC2(O)C(F)(F)F)cc1 (stereo unspecified),0,0,0,10µM,0
NCCC[C@@H](CC(=O)N[C@@H]1CCCC[C@H]1C(=O)N[C@H](CC(=O)N[C@@H](CCC(=O)O)CC(=O)O)Cc1ccccc1)NC(=O)C[C@H](Cc1ccccc1)NC(=O)[C@@H]1CNCC[C@H]1N,0,-,-,0,-
COC(=O)c1cc(Sc2cccc(Cl)c2Cl)ccn1,11µM,0,0,?,0
Brc1ccc(/C=N/Nc2ccc3ccccc3n2)cc1,?,0,0,7.94µM,0
CC(C)N=C1NN=C(c2ccc(F)cc2)CS1,?,0,0,7.1µM,0
O=c1[nH]cnc2c1ccn2C1OC(CO)C(O)C1O (stereo unspecified),-,-,4µM,-,-
CC[C@@H](C)C(N)c1cn([C@@H](CCC(=O)O)C(=O)N2CCNCC2)nn1 (stereo partly specified),0,0,0,0,0
COc1ccc(-c2noc(C3CCCN(C(=O)Nc4ccccc4F)C3)n2)cc1 (stereo unspecified),0,0,0,0,0
CC(=O)Nc1ccc(SCC(=O)c2cc(C)n(Cc3cccs3)c2C)cc1,?,0,0,0,0
SMILES,VP16 counter,TRPV1 ag,uPA generation,RORgamma inh,TRPV1 PAM
O=C(NC(=S)Nc1ccc(N2CCOCC2)cc1)c1ccc2c(c1)OCCO2,?,0,?,8.9µM,0
O=S(=O)(Cc1cc(N2CCOCC2)nc(-c2ccccn2)n1)c1ccccc1,0,0,0,15.8µM,0
N#C/C(=C(/O)COC(=O)c1ccc2c(c1)OCCO2)c1nc2ccccc2[nH]1,0,0,0,?,0
COc1ccc(C(CC(=O)N2CCCC(C)C2)c2c(O)cc(OC)cc2OC)cc1 (stereo unspecified),0,0,0,2µM,?
Cc1cc(C)cc(Cn2ncc(Cl)c(Cl)c2=O)c1,11.2µM,0,0,?,0
COc1ccc(C(=O)NCCn2cc(SCC(=O)NCC3CCCO3)c3ccccc32)cc1 (stereo unspecified),0,0,0,0,0
COc1cc(NC(=S)NC(=O)c2cc(C)cc(C)c2)ccc1NC(=O)c1cccs1,1.8µM,0,0,2µM,0
O=C(CN(c1ccc(Cl)cc1)S(=O)(=O)c1ccc(Cl)c([N+](=O)[O-])c1)NCCc1ccccc1,0,0,0,0,0
N/C(=N\OC(=O)c1cccc([N+](=O)[O-])c1)c1ccccn1,0,0,0,?,0
O=C(CC1CC2CCC1C2)Nc1nc(-c2ccccn2)cs1 (stereo unspecified),13µM,?,0,3.2µM,0
CCN(CC(=O)NCc1ccc(F)cc1)C(=O)CN1CCN(c2cc(Cl)ccc2C)CC1,0,0,0,0,0

# High-throughput results (PubChem)
